Compounds without any hit were thinned out: in the full panel of roughly 83,000, 20% have a hit.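 Assay: single dose, 48 h. Readout: percent growth (0 = no net growth; negative = cell death). Active: <10.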 Active and inactive are the calls of the source.
How the values were obtained:
Test in all cases: NCI-60 one-dose screen, 48 h (100 = growth as untreated, 0 = no growth, -100 = all killed)
Conditions in all cases: 10 µM unless noted
NCI-H23 lung = test system: NCI-H23 lung
NCI-H226 lung = test system: NCI-H226 lung
NCI-H322M lung = test system: NCI-H322M lung
HOP-62 NSCLC = test system: HOP-62 NSCLC
NCI-H460 lung = test system: NCI-H460 lung
HOP-92 NSCLC = test system: HOP-92 NSCLC
NCI-H522 lung = test system: NCI-H522 lung
A549/ATCC NSCLC = test system: A549/ATCC NSCLC
786-0 renal = test system: 786-0 renal
COLO 205 colon = test system: COLO 205 colon
DU-145 prostate = test system: DU-145 prostate
K-562 leukemia = test system: K-562 leukemia
MALME-3M melanoma = test system: MALME-3M melanoma
MDA-MB-231 breast = test system: MDA-MB-231 breast
RXF 393 renal = test system: RXF 393 renal
SF-268 CNS = test system: SF-268 CNS
SF-539 CNS = test system: SF-539 CNS
UACC-257 melanoma = test system: UACC-257 melanoma
M14 melanoma = test system: M14 melanoma
SF-295 CNS = test system: SF-295 CNS

Measured: growth

Nc1c(C(=O)Nc2cccc(Cl)c2)sc2ncc(Br)cc12
inactive: NCI-H23 lung 79.5% | NCI-H226 lung 83.5% | NCI-H322M lung 59.4% | HOP-62 NSCLC 75.4% | NCI-H460 lung 28.8% | HOP-92 NSCLC 78.5% | NCI-H522 lung 65.2% | A549/ATCC NSCLC 34.6% | 786-0 renal 76.1% | COLO 205 colon 85.1% | DU-145 prostate 59.6% | K-562 leukemia 82.9% | MALME-3M melanoma 66.9% | MDA-MB-231 breast 73.5% | RXF 393 renal 86.4% | SF-268 CNS 64.1% | SF-539 CNS 61.5% | UACC-257 melanoma 96% | M14 melanoma 79.9%

CCC(=O)NC(O)C(Cl)(Cl)C(C)Cl (configuration not stated)
inactive: NCI-H23 lung 96.3% | NCI-H226 lung 95.7% | NCI-H322M lung 99.6% | HOP-62 NSCLC 102% | NCI-H460 lung 109% | HOP-92 NSCLC 88.1% | NCI-H522 lung 102% | A549/ATCC NSCLC 97.5% | 786-0 renal 101% | COLO 205 colon 114% | DU-145 prostate 116% | K-562 leukemia 112% | MALME-3M melanoma 87% | MDA-MB-231 breast 99.8% | RXF 393 renal 111% | SF-268 CNS 109% | SF-539 CNS 99.3% | UACC-257 melanoma 93.4% | M14 melanoma 98.7%

CSC1=NC(=Nc2c(C)cccc2C)C2(CCC(C(C)(C)C)CC2)N1c1ccc(Cl)cc1 (configuration not stated)
inactive: NCI-H23 lung 48.6% | NCI-H226 lung 48.6% | NCI-H322M lung 64.8% | HOP-62 NSCLC 42% | NCI-H460 lung 16% | HOP-92 NSCLC 62.7% | NCI-H522 lung 48.2% | A549/ATCC NSCLC 30.5% | 786-0 renal 51.1% | COLO 205 colon 40.8% | DU-145 prostate 40.3% | K-562 leukemia 17.7% | MALME-3M melanoma 38.5% | MDA-MB-231 breast 61.8% | RXF 393 renal 38% | SF-268 CNS 42.8% | SF-539 CNS 46.5% | UACC-257 melanoma 54.1%

CC(CN1CCN(CCOCCO)CC1)CN1c2ccccc2Sc2ccc(Cl)cc21 (configuration not stated)
active: HOP-92 NSCLC -3.33% | COLO 205 colon -79.9% | K-562 leukemia 6.64% | UACC-257 melanoma -3.9% | M14 melanoma 5.98%
inactive: NCI-H23 lung 72.7% | NCI-H226 lung 83.5% | NCI-H322M lung 88.2% | HOP-62 NSCLC 107% | NCI-H460 lung 50.2% | NCI-H522 lung 33.3% | A549/ATCC NSCLC 75.1% | 786-0 renal 65.5% | DU-145 prostate 70.3% | MALME-3M melanoma 45.1% | MDA-MB-231 breast 29.9% | RXF 393 renal 56.8% | SF-268 CNS 63.8% | SF-539 CNS 79.2%

CCOC(=O)C(=CNc1ccccc1Cl)C(=O)OCC
inactive: NCI-H23 lung 103% | NCI-H226 lung 122% | NCI-H322M lung 110% | HOP-62 NSCLC 94.5% | NCI-H460 lung 103% | HOP-92 NSCLC 97.2% | NCI-H522 lung 72% | A549/ATCC NSCLC 85.6% | 786-0 renal 87.7% | COLO 205 colon 129% | DU-145 prostate 107% | K-562 leukemia 54.3% | MALME-3M melanoma 140% | MDA-MB-231 breast 104% | RXF 393 renal 100% | SF-268 CNS 94.3% | SF-295 CNS 89.9% | SF-539 CNS 102% | UACC-257 melanoma 103% | M14 melanoma 113%

COc1cccc(NC(=O)[C@H](C(C)C)n2c(=O)[nH]c3ccccc3c2=O)c1
inactive: NCI-H23 lung 99.8% | NCI-H226 lung 92.4% | NCI-H322M lung 117% | HOP-62 NSCLC 102% | NCI-H460 lung 103% | HOP-92 NSCLC 110% | NCI-H522 lung 99.1% | A549/ATCC NSCLC 97.9% | 786-0 renal 105% | COLO 205 colon 108% | DU-145 prostate 107% | K-562 leukemia 90.4% | MALME-3M melanoma 104% | MDA-MB-231 breast 107% | RXF 393 renal 109% | SF-268 CNS 111% | SF-539 CNS 102% | UACC-257 melanoma 96.5% | M14 melanoma 107%

CC(=O)c1ccc(-n2c(-c3cc(-c4ccsc4)n[nH]3)n[nH]c2=S)cc1
inactive: NCI-H23 lung 102% | NCI-H226 lung 99.6% | NCI-H322M lung 101% | HOP-62 NSCLC 112% | NCI-H460 lung 105% | HOP-92 NSCLC 89.9% | NCI-H522 lung 82.6% | A549/ATCC NSCLC 98.3% | 786-0 renal 101% | COLO 205 colon 117% | DU-145 prostate 110% | K-562 leukemia 105% | MALME-3M melanoma 106% | MDA-MB-231 breast 105% | RXF 393 renal 106% | SF-268 CNS 107% | SF-539 CNS 97.5% | UACC-257 melanoma 101% | M14 melanoma 97.8%

O=C1c2ccccc2C2N1CCC1CCc3ccccc3N12 (configuration not stated)
inactive: NCI-H23 lung 99.5% | NCI-H226 lung 90.2% | NCI-H322M lung 85.4% | HOP-62 NSCLC 108% | NCI-H460 lung 104% | HOP-92 NSCLC 73.6% | NCI-H522 lung 84.8% | A549/ATCC NSCLC 99.1% | 786-0 renal 99.7% | COLO 205 colon 112% | DU-145 prostate 117% | K-562 leukemia 89.4% | MALME-3M melanoma 88.9% | MDA-MB-231 breast 92.7% | RXF 393 renal 106% | SF-268 CNS 111% | SF-539 CNS 88.9% | UACC-257 melanoma 102% | M14 melanoma 97.1%
